The record followed here is PubChem BioAssay (NCI).

Assay in all cases: NCI-60 one-dose screen, 48 h (100 = growth as untreated, 0 = no growth, -100 = all killed)
Common to all, as to details: 10 µM unless noted

Assay [1] deals with NCI-H23 lung.
Assay [2] concerns NCI-H226 lung.
The subject of assay [3] is NCI-H322M lung.
Assay [4] relates to HOP-62 NSCLC.
In assay [5] the test system is NCI-H460 lung.
The subject of assay [6] is NCI-H522 lung.
Assay [7] concerns A549/ATCC NSCLC.
The subject of assay [8] is 786-0 renal.
Assay [9] relates to COLO 205 colon.
The subject of assay [10] is HOP-92 NSCLC.

About 83,000 compounds went through this panel and 20% of them were active in at least one assay; those are over-represented in the sample as a whole.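 Single-concentration screen, 48 h exposure, 96-well plates. Endpoint: percent growth. Below 10 = active.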 A number with no mark means an inactive call. The source made the active and inactive calls.

Turning to `COc1ccc(-c2ccc3cnc4sc(-c5ccc(OC)cc5)nc4c3n2)cc1`, the growth in assay [1] was 91%; in assay [2], 85.7%; in assay [3], 86.7%; in assay [4], 97.8%; in assay [5], 102%; in assay [6], 87.4%. Moreover, the growth was 93.1% in assay [7], 106% in assay [8] and 104% in assay [9].

In the case of `CCN(CC)c1nc(SCc2ccccc2Cl)ncc1C`, the growth is 103% in [1]; 81.8% in [2]; 121% in assay [3]; 93.1% in assay [4]; 106% in [5]; 99% in assay [6]. Besides, the figures for the growth in [7], in assay [8] and in assay [9] were 95%, 106% and 112%, respectively.

As for `CCOC(=O)CSc1ncnc2c1c(-c1ccccc1)c(-c1ccccc1)n2-c1ccc(C)cc1`, the growth in assay [1] was 75%; in [2], 77.8%; in assay [3], 94.4%; in assay [4] it was 64.8%; in assay [5], 76.6%; in assay [6] it was 47.3%. For the same compound, the growth in assay [7] is 72.5%; in assay [8], 80.9%; in [9] it was 63.7%.

In the case of `CO[C@H]1/C=C(/C)CCC[C@H](C)[C@H](O)[C@@H](C)C(=O)C(C)(C)[C@@H](O)CC(=O)O[C@@H]1/C(C)=C/c1csc(C)n1`, the growth in assay [1] is 34.7%; in assay [2], 50.3%; in assay [3], 12.8%; in [4], 29.4%; in assay [5] it was 6.16% (active); in assay [6], -29.1% (active). For the same compound, the growth in [7] was 17.5%; in assay [8] it was 57.1%; in [9], -53% (active).

As for `O=C(CSc1nc(-c2ccccc2)[nH]c1S(=O)(=O)c1ccccc1)NC1CC1`, the growth in assay [1] was 56.6%; in [2] it was 85.8%; in [3], 105%; in [4], 21.2%; in assay [5] it was 102%; in assay [6] it was 76.2%. Besides, the growth in [7] was 42.1%; in assay [8], 94.5%; in assay [9], -30.9% (active).

For `CC(=O)Nc1nc2ccc(NS(=O)(=O)c3cccc4c(N(C)C)cccc34)cc2[nH]1`, the growth in assay [1] was 70.5%; in assay [2] it was 68.7%; in assay [3], 82.2%; in assay [4], 69.3%; in assay [5] it was 68%; in assay [6], 43.3%. In addition, the growth in assay [7] is 68%; in assay [8], 79.7%.

With `CCN(C(=O)N1CCN(c2cc3c(cc2F)c(=O)c(C(=O)O)cn3C2CC2)CC1)c1nc(-c2ccc(Cl)cc2)cs1`, the growth was 3.93% (active) in [1]; 11.9% in [2]; 11% in [3]; 14.2% in [4]; 8.51% (active) in assay [5]; -19.2% (active) in assay [10]. Further, the growth in [6] was 1.67% (active); in assay [7], 12.9%; in assay [8], 12.7%; in assay [9], 0.749% (active).

Regarding `O=C1c2cccc(NCCN=Cc3cc(O)ccc3O)c2C(=O)c2c(NCCN=Cc3cc(O)ccc3O)cccc21`, the growth in assay [1] is -26.1% (active); in assay [2] it was 6.91% (active); in assay [3], -11.3% (active); in [4], -9.1% (active); in assay [5], -70.8% (active); in assay [6], -65% (active). In addition, the growth is -55.6% (active) in assay [7], 0.261% (active) in assay [8] and -41.4% (active) in assay [9].

As to `COc1ccc(C2c3sc4c(F)cccc4c3Oc3nc[nH]c(=O)c32)cc1` (stereo unspecified), the growth in assay [1] is 78.4%; in assay [2], 66.6%; in assay [3] it was 68.6%; in [4] it was 79.5%; in assay [5], 82.7%; in assay [6], 80.1%. For the same compound, the growth in assay [7] is 88.8%; in [8], 91.8%; in assay [9], 108%.

`O=C(Cn1c2c(c3ccccc31)CCCC2)Nc1ccc(-c2nc3ccccc3s2)cc1`: the growth in [1] was 94.5%; in assay [2], 106%; in [3], 101%; in [4] it was 102%; in [5], 101%; in assay [6] it was 94.9%. Also, the results for the growth in assay [7], in assay [8] and in assay [9] were 105%, 109% and 104%, respectively.

`Cc1nc2c(=O)[nH]c(SCC(=O)Nc3cccc(F)c3)nc2[nH]c1=O`: the growth in [1] was 100%; in assay [2], 98.8%; in assay [3] it was 106%; in assay [4], 98.9%; in [5], 102%; in assay [6] it was 96.1%. Besides, the growth in assay [7] is 106%; in assay [8] it was 103%; in assay [9], 111%.

For `Brc1c2c(c(Br)c3ccccc13)CCCC2`, the growth is 97.7% in assay [1]; 85.8% in assay [2]; 84% in [4]; 111% in assay [5]; 80.9% in assay [10]; 75.5% in assay [6]. Besides, the growth is 79.7% in [7], 102% in assay [8] and 102% in assay [9].

Consider `Oc1c(Cl)cc(Cl)cc1/C=N/Nc1nnc(N/N=C/c2cc(Cl)cc(Cl)c2O)c2ccccc12`, for which the growth in [1] is -20.6% (active); in [2], -37.5% (active); in assay [4], 20.6%; in [5], 0.0293% (active); in [10] it was 13.9%; in [6], 14.1%. Also, the growth in [7] was 22.8%; in [8], -22.2% (active); in assay [9], 8.23% (active).

Take `CN1CCN(c2ccc(NC(=O)c3nc4ccc5[nH]ncc5c4c4c3CCCC4)cc2C(F)(F)F)CC1`: the growth in [1] was 90.2%; in assay [2], 80%; in [4], 72.2%; in assay [5], -55.4% (active); in assay [10], 49.2%; in assay [6], 76.7%. For the same compound, the growth was 60.2% in assay [7], 34.3% in assay [8] and 59.3% in assay [9].
